Hit rate of the full screen: of about 2,400 compounds, about 580 (24%) were called active. Not all results are given here. A number with no mark means an inactive call.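 The calls were made as follows: active = activity change at or above the mean plus 3 SD of buffer wells without dofetilide, per plate; inactive = the rest.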

Potassium voltage-gated channel subfamily KQT member 2 (Rattus norvegicus), sequence (O88943 whole entry, looked up): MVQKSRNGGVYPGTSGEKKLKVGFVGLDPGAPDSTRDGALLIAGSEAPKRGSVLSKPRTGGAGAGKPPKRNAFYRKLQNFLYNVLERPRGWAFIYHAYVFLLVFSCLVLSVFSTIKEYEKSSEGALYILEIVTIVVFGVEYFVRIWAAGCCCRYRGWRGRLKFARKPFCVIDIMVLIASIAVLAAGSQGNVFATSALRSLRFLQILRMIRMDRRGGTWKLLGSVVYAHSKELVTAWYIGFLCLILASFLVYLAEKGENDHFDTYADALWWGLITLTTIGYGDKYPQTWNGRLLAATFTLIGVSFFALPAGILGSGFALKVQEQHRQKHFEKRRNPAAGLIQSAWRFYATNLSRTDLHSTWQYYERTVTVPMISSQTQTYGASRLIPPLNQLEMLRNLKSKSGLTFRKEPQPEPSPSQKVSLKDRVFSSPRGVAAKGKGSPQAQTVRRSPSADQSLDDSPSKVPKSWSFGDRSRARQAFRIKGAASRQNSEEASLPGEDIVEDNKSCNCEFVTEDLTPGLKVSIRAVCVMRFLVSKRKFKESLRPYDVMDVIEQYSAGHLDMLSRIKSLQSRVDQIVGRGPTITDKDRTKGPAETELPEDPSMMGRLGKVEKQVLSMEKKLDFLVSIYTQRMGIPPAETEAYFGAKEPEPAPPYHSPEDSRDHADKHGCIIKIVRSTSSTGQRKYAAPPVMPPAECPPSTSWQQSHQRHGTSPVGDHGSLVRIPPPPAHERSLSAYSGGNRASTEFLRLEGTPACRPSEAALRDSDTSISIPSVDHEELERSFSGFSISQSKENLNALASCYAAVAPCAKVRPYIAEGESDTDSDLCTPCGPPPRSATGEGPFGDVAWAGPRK

The assay addresses Potassium voltage-gated channel subfamily KQT member 2 (Rattus norvegicus) (UniProt O88943). The assay can be described thus: KCNQ2 potentiation in CHO cells – cell-based, FluxOR thallium flux, counter-screen for hERG block protector project, confirmation (AID 1942).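 Also: normalized value minus buffer-control mean plus three SD of buffer wells.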 The following applies: FluxOR thallium flux fluorescence, at 10 µM, stronger effect = higher value.
For `O=C(Nc1cc(Cl)ccc1O)C1CC(c2ccccc2Cl)=NO1` (centres undefined), the activity change, less the hit threshold was -19.1%.

With `Cc1cccc(OCC(=O)NC2CCCc3ccccc32)c1C` (centres undefined), the activity change, less the hit threshold is -34.2%.

As to `O=C(O)c1cc(-c2cccc([N+](=O)[O-])c2)n[nH]1`, the activity change, less the hit threshold is -19.6%.

`COc1ccc(-c2csc(NC(=S)NC(=O)c3ccco3)n2)cc1Br`: the activity change, less the hit threshold is -3.7%.

For `NC(=O)C1CCN(C(=O)CCC(=O)c2ccc(F)cc2)CC1`, the activity change, less the hit threshold was -12.6%.

As to `Cn1c(O)c(N=Nc2nc(-c3ccccc3)cs2)c2ccccc21`, the activity change, less the hit threshold was 67.2% (active).

Regarding `O=C(Nc1ccc(Cl)cc1Cl)c1n[nH]c(Cn2cncn2)n1`, the activity change, less the hit threshold is -6%.

For `Cc1cc(C)c(Cn2c3ccccc3c3cnn(CC(=O)NCc4ccccn4)c(=O)c32)c(C)c1`, the activity change, less the hit threshold was -12.3%.

Take `COC(=O)CSc1nc2c(c(-c3ccc(C)o3)c1C#N)CCCC2`: the activity change, less the hit threshold is 7.4% (active).

For the molecule `Cn1nnnc1SCC(=O)Nc1ccccn1`, the activity change, less the hit threshold was -5.9%.

As to `Cc1ccc(NC(=O)CN2C(=O)S/C(=C\c3ccc(-c4cccc(C(=O)O)c4C)o3)C2=O)cc1`, the activity change, less the hit threshold is -27%.

Consider `COc1ccc(NC(=S)NC(=O)c2csnn2)cc1`, for which the activity change, less the hit threshold is 52.2% (active).

On to `CCOC(=O)N1CCN(C(=O)CN(c2ccc(OCC)cc2)S(C)(=O)=O)CC1`, for which the activity change, less the hit threshold is -17.4%.

Turning to `O=C(NC(=S)Nc1ccccc1Cl)c1csnn1`, the activity change, less the hit threshold was 71.3% (active).

Take `O=C(COc1ccc(Br)cc1Cl)NC(=S)N1CCc2ccccc21`: the activity change, less the hit threshold is -14.2%.

`CCn1cc(CCC(=O)NCc2cccc(OC)c2OC)c2ccccc21`: the activity change, less the hit threshold was -13%.

Regarding `CC(=O)Nc1ccc(S(=O)(=O)N2CCC(NC(=O)c3ccccc3)CC2)cc1`, the activity change, less the hit threshold was -20.1%.

For `COC(=O)n1c(=S)oc2cc(Cl)ccc21`, the activity change, less the hit threshold was -10%.

`CCCCCCc1cc2cc(-c3nnc(-c4ccccc4O)o3)c(=O)oc2cc1O`: the activity change, less the hit threshold was -7%.

Take `COC(=O)Nc1c(-c2ccccc2)nc2ccccn12`: the activity change, less the hit threshold is -17%.

In the case of `O=C1CCN(S(=O)(=O)c2ccc(Cl)cc2)CCN1`, the activity change, less the hit threshold is -21.6%.

On to `Cc1ccc(C)c(OCc2cc(C(=O)N3CCNC(=O)C3)no2)c1`, for which the activity change, less the hit threshold is -16%.

With `COc1ccc(CN(C)C(=O)c2cccc(NS(=O)(=O)c3ccccc3)c2)cc1F`, the activity change, less the hit threshold is -13.5%.

As for `COC(=O)c1cc2sc(Cl)cc2n1CC(=O)NCC1CCCO1` (centres undefined), the activity change, less the hit threshold was -16.1%.

In the case of `O=c1c(-c2ccc(Cl)cc2)[n+]([O-])c2ccccc2n1O`, the activity change, less the hit threshold is 92.9% (active).

Turning to `Cc1ccc(NC(=O)c2ccc3c(c2)OCO3)cc1Cl`, the activity change, less the hit threshold is -14.7%.

Regarding `O=C(c1cccc2c1-c1ccccc1C2)N1CCCCC1`, the activity change, less the hit threshold is -20.1%.

Regarding `O=S(=O)(NC(=S)NC1CCCCC1)c1ccc(Cl)cc1`, the activity change, less the hit threshold is 19.8% (active).

Consider `O=C(Nc1nc(=S)ss1)c1ccc(Cl)cc1Cl`, for which the activity change, less the hit threshold was 100% (active).

The values are drawn from PubChem BioAssay AID1942 (Johns Hopkins Ion Channel Center, 2009).
